We go through 40 molecules from PubChem BioAssay (Tox21).

Results filed as inconclusive are left out. A call without a number means that no potency is given here. Values without a mark were called inactive. Active and inactive are the calls of the source. Calls come from the whole dose curve; as a rule, active = well fitted cell-killing curve with a large enough effect in the repeat runs; inconclusive = weak or mixed curves, or effect the other way; inactive = no such curve, though single readings can be large or run the other way.

This experiment is described as follows: qHTS assay to identify small molecule antagonists of the sonic hedgehog signaling (Shh) pathway - cell viability counter screen (AID 1259367). Note: nearly all actives have a fitted effect of over 55% in size. Conditions: NIH/3T3 Gli1-Luc viability, CellTiter-Fluor, 24 h; series mostly up to 92.4 µM. The source says: National Center for Advancing Translational Sciences [NCATS]
NIH Chemical Genomics Center [NCGC]
U.S. Environmental Protection Agency [EPA]
National Institutes of Environmental Health Sciences [NIEHS]
National Toxicology Program [NTP]
U.S. Food and Drug Administration [FDA]
The sonic hedgehog (Shh) pathway is essential for normal embryonic development. Dysregulation of the Shh pathway can cause severe developmental defects in organs. Therefore chemicals that interfere with the pathway are potential developmental toxicants. A cell line designated 3T3Gli1-Luc (DMB/OARSA/CFSAN/FDA, Laurel, MD), a NIH/3T3 derived clone containing stably integrated Gli1-Luc reporter is used to detect chemical interference of the Shh pathway, by changes in the expression of the firefly Luc gene under the control of the Gli1 transcriptional response element. This cell line was used to screen Tox21 libraries for identifying and prioritizing the potential developmental toxicants that interfere Shh pathway. Conditioned medium-stimulated mode was used to screen for chemicals inhibiting Shh signaling. The cytotoxicity of the compounds was tested in parallel by measuring the cell viability using CellTiter-Fluor assay system (Promega, Madison, WI) in the same wells.
Tox21 Assay Protocol Summary:
3T3 Gli1-Luc cells were dispensed at 2,000 per well in 5uL of culture medium into white solid bottom 1536-well plates (Greiner Bio-One, Monroe, NC) using a Multidrop Combi (Thermo Scientific, Waltham, MA) dispenser. The assay plates were incubated at 37 C and 5% CO2 for 4hr, and then 23nL of compounds dissolved in DMSO and positive control were transferred using a Pintool station (Wako, San Diego, CA). The compound transfer was followed by the addition of 1ul conditioned medium or assay buffer using two separate tips of Flying Reagent Dispenser (FRD, Aurora Discovery, San Diego, CA). The assay plates were incubated at 37C and 5% CO2 for 24hr. For viability read, after 23hr of compound treatment, 1uL of CellTiter-Fluor reagent (Promega Corporation, Madison, WI) was added to each well of the assay plates using Flying Reagent Dispenser (FRD, Aurora Discovery, San Diego, CA) and incubated the assay plates at 37C for 1hr. The fluorescence signal was quantified using a ViewLux plate reader (Perkin Elmer, Shelton, CT).
With `CCC(=O)Nc1ccc(O)cc1`, the Potency result was “inactive”.
In the case of `CCCCOc1cc(C(=O)NCCN(CC)CC)c2ccccc2n1`, the Potency result is “inactive”.
The same measure, in the same setting: then `OCCN(CCO)c1ccccc1`, with “inactive”; and `CCNCCO`, with “inactive”.
Regarding `O=C(O)c1cccc(Cl)c1Cl`, the Potency result was “inactive”.
Still for that read-out and setting: then `CCCCNc1ccc(C(=O)OCCN(CC)CC)cc1`, with “inactive”.
As to `CN1C(=O)CC(c2ccccc2)C1=O` (stereo not given), the Potency result is “inactive”.
The same measure, in the same setting: then `O=C(O)C(=O)Cc1c[nH]c2ccccc12`, with “inactive”.
The same measure, in the same setting: as for `CN1CCC[C@@H]1Cc1c[nH]c2ccc(CCS(=O)(=O)c3ccccc3)cc12`, the entry is “inactive”; as for `CCC/C=C/CO`, “inactive”.
Same read-out and setting: then `O=C1CCC(C2CCCCC2)CC1`, with “inactive”; and `CCN(CC)CCOc1ccc(Cc2ccccc2)cc1`, with “inactive”.
For `Nc1cccc(S(=O)(=O)O)c1`, the Potency result was “inactive”.
On the same count and under the same terms, as for `C=C(C)C(=O)OCCOP(=O)(O)O`, the entry is “inactive”.
On the same count and under the same terms, as for `Oc1ccccc1C=NCc1ccccc1`, the entry is “inactive”; as for `CCN[C@H]1CN(CCCOC)S(=O)(=O)c2sc(S(N)(=O)=O)cc21`, “inactive”.
In the case of `C[C@@H]1CN(c2c(F)c(N)c3c(=O)c(C(=O)O)cn(C4CC4)c3c2F)C[C@H](C)N1`, the viability change, negative = cytotoxic is 0.364% [at 19 µM].
As to `CCCS(=O)c1ccc2nc(NC(=O)OC)[nH]c2c1` (stereo not given), the Potency entry is “inactive”.
The same measure, in the same setting: then `CC(=O)O[C@H]1CC[C@@]2(C)C(=CC[C@@H]3[C@@H]2CC[C@]2(C)C(C(C)=O)=CC[C@@H]32)C1`, with “inactive”; and `CCCCC(CC)COC(=O)COc1cc(Cl)c(Cl)cc1Cl` (stereo not given), with “inactive”.
As to `CCCCCCCCCCCCOCCOS(=O)(=O)O`, the Potency result was “inactive”.
With `CCCCCCCOC(=O)CCC`, the Potency entry is “inactive”.
The same measure, in the same setting: then `Cc1ccc(C)c(N)c1`, with “inactive”.
`COc1ccccc1OCC(O)COC(N)=O` (stereo not given): the Potency entry was “inactive”.
For `CCOc1ccc(NC(N)=O)cc1`, the Potency entry was “inactive”.
For `O=C(O[C@@H](C(=O)O)[C@@H](OC(=O)c1ccccc1)C(=O)O)c1ccccc1`, the Potency entry was “inactive”.
Take `CC(C)(C)C1CCCCC1=O` (stereo not given): the Potency entry is “inactive”.
As for `CC1CN(c2ccccc2)NC1=O` (stereo not given), the Potency entry is “inactive”.
As to `O=C(O)[C@@H]1CSCN1`, the Potency entry was “inactive”.
For the molecule `CCCOCCC`, the Potency entry was “inactive”.
Turning to `C[C@@H]1CN(c2c(F)c(F)c3c(=O)c(C(=O)O)cn(C4CC4)c3c2F)C[C@H](C)N1`, the viability change, negative = cytotoxic is -0.257% [at 19 µM].
In the case of `COc1ccccc1N1CCN(CCCNc2cc(=O)n(C)c(=O)n2C)CC1`, the Potency entry was “inactive”.
With `COC(=O)c1ccc(OC)cc1`, the Potency entry was “inactive”.
Still for that read-out and setting: as for `CCCCN1C[C@H](O)[C@@H](O)[C@H](O)[C@H]1CO`, the entry is “inactive”.
On the same count and under the same terms, as for `Oc1ccccc1F`, the entry is “inactive”; as for `C[C@]12CCC(=O)C=C1CC[C@@H]1[C@@H]2CC[C@@]2(C)[C@H]1CC[C@]2(O)C(=O)CO`, “inactive”; as for `CN(C)Cc1ccccc1`, “inactive”.
Same read-out and setting: as for `O=C1Nc2ccc([N+](=O)[O-])cc2C1=O`, the entry is “inactive”; as for `CCOC(=O)C(Br)c1ccccc1` (stereo not given), “inactive”.
Turning to `CC(C)C1=CC2=CC[C@@H]3[C@](C)(CCC[C@@]3(C)C(=O)O)[C@H]2CC1`, the Potency entry was “inactive”.
